Rows were chosen to be rich in hits. Some 9.5% of all compounds tested hit in one or more screens of this group.
Pf growth 96h: Primary qHTS for delayed death inhibitors of the malarial parasite plastid, 96 hour incubation | P. falciparum luciferase reporter growth, 96 h | Potency, µM (top dose mostly 28.7 µM), actives largely listed as inhibitors | hit rate 6.9% among 320,000 | AID 504834, 2011
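Parasite growth measured via integrated firefly luciferase reporter in P. falciparum. Infected erythrocytes at 2% hematocrit, 0.05% parasitemia final were treated 96 hours at 37 C under 5% CO2, and luminescence was read.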
Pf growth 48h: Primary qHTS for delayed death inhibitors of the malarial parasite plastid, 48 hour incubation; P. falciparum luciferase growth in erythrocytes, 48 h; Potency, µM (series often up to 28.7 µM), actives largely listed as inhibitors; hit rate 5.9% among 310,000; AID 504832, 2011
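Here the parasites carry a stable luciferase gene and grow inside erythrocytes in Albumax-based RPMI medium with compound for one erythrocytic cycle. Activity is scored as loss of luminescent signal.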
SARS PLP yeast: qHTS of Yeast-based Assay for SARS-CoV PLP; Potency, µM (series often up to 32.9 µM), most hits filed as activators; S. cerevisiae expressing SARS-CoV PLpro, growth rescue; hit rate 0.19% among 330,000; AID 485353, 2010; calls by dose curve; also: nearly all actives have a fitted effect of over 55% in size
RE007 growth inh: qHTS Assay for Inhibitors of the HIV-1 protein Vpr; S. pombe RE007 Vpr strain, BacTiter-Glo ATP luminescence, 24 h; Potency, µM (titrated, usually from 92.2 µM), hits mostly inhibitors; hit rate 0.21% among 360,000; active = well fitted falling curve with a large enough effect; inconclusive = small, poorly fitted or top-dose-only effect; inactive = no such curve, though single readings can be large or run the other way; also: nearly all actives have a fitted effect of over 50% in size
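Fission yeast strain RE007, carrying one chromosomally integrated HIV-1 vpr copy, was seeded at OD 0.01 in PMG+AL medium with 23 nL pinned compound. After 24 h at 30 °C and 99% humidity, viability was read by BacTiter-Glo luminescence.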
NS1 function inh: qHTS Assay for Inhibitors of Influenza NS1 Protein Function | Potency, µM (titrated, usually from 46.1 µM) | hit rate 0.4% among 270,000; calls by dose curve; also: actives are rising curves; nearly all actives have a fitted effect of over 50% in size
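In this qHTS, NS1 from influenza A is expressed in budding yeast, where it slows growth. Cells are switched from glucose to 2% galactose medium (pH 6.0, -URA), treated with compound, and growth recovery is read at OD600.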
Large screens that a line does not name were inactive; ! = not confirmed by another sample. Unless noted, calls follow the shape of the dose curve; as a rule, active = well fitted inhibition curve with a large enough effect; inconclusive = small, poorly fitted or top-dose-only effect, or another doubt; inactive = no such curve, though single readings can be large or run the other way.

C#CCOCCOCCOCCNc1nc(N2CCN(C(=O)CCCCCCCCCCNC(=O)[C@H](CCCCN)n3cc(CCO)nn3)CC2)nc(N2CCN(C(=O)CCCCCCCCCCNC(=O)[C@@H]([C@H](C)O)n3cc(C)nn3)CC2)n1	Pf growth 96h inconclusive, Pf growth 48h 0.29µM (no result: NS1 function inh)
Cc1sc2nc(C)n(/N=C/c3ccccc3)c(=O)c2c1C	none (no result: Pf growth 96h)
O=C(CSc1nnc2c(n1)[nH]c1ccc(F)cc12)NCc1ccc(F)cc1	Pf growth 96h inconclusive
O=C(NC1CCN(CCc2c[nH]c3ccccc23)CC1)c1ccccc1	Pf growth 96h 12µM, Pf growth 48h 15µM!
COc1ccc(Cl)cc1N1C(=NC(=O)C2CCCO2)SC2CS(=O)(=O)CC21 (configuration not stated)	none
O=C(Nc1ccc2c(c1)OCCO2)C1c2ccccc2OCC(=O)N1Cc1ccccc1 (configuration not stated)	none (no result: Pf growth 96h, Pf growth 48h, SARS PLP yeast, NS1 function inh)
CC(=O)c1cccc(N2C(=O)CC(N3CCN(S(=O)(=O)c4ccc(Cl)cc4)CC3)C2=O)c1 (configuration not stated)	none (no result: NS1 function inh)
Cc1ccccc1CSCCNC(=O)c1ccccc1	Pf growth 48h 11.7µM
CC(=O)COc1nc2c(c(-c3ccco3)c1C#N)CCc1ccccc1-2	Pf growth 96h 12µM, Pf growth 48h 12µM
C[C@@H]1CN([C@@H](C)CO)S(=O)(=O)c2ccc(Br)cc2O[C@H]1CN(C)C(=O)c1cccc(F)c1	none (no result: Pf growth 96h, Pf growth 48h, SARS PLP yeast, NS1 function inh)
CCOc1ccc(NC(=O)c2cc3ccccc3cc2OC)cc1	none
CC(C)N(Cc1ccccc1)C(=O)CN1C(=O)COc2ccc(S(=O)(=O)NC3CCCC3)cc21	Pf growth 96h inconclusive, Pf growth 48h 5.2µM
COc1cccc(NC(=O)COC(=O)CCC(=O)c2cccs2)c1	none (no result: NS1 function inh)
COc1ccc(Br)cc1CNC(=O)CCCc1cn(C)c2ccccc12	Pf growth 96h 12µM
CCCCCOc1ccc(C(C)(O)C(CN2CCOCC2)c2ccccc2)cc1 (configuration not stated)	Pf growth 48h inconclusive
Nc1ccccc1OCCOc1ccccc1N	none (no result: Pf growth 48h)
Cc1cc(C(=O)CN2C(=O)NC(C)(c3cc(F)ccc3F)C2=O)c(C)n1C1CC1 (configuration not stated)	none (no result: Pf growth 96h, Pf growth 48h, NS1 function inh)
Cc1cccn2c(=O)c3c(nc12)N1CCc2ccccc2C1C1(C3)C(=O)NC(=O)N(C)C1=O (configuration not stated)	Pf growth 48h 13.1µM (no result: Pf growth 96h)
CC1Cc2ccccc2N1C(=O)CSc1nc2c(c(=O)n(C)c(=O)n2C)n1Cc1ccccc1 (configuration not stated)	Pf growth 48h 5.9µM
CC1=Nc2ccc(Br)cc2C(c2ccccc2)N1CC(=O)O (configuration not stated)	none
Cc1ccc(C2CC(=O)C=C(Nc3ccc(Cl)cc3)C2)cc1 (configuration not stated)	Pf growth 48h 15µM
O=c1[nH]cnc2scc(-c3ccc(Br)cc3)c12	Pf growth 96h inconclusive (no result: NS1 function inh)
CCc1ccc2c(c1)NC(=O)C2(C)Cc1ccc(C(F)(F)F)nc1 (configuration not stated)	none (no result: Pf growth 96h, Pf growth 48h, SARS PLP yeast, NS1 function inh)
CCN(CC)C(=O)c1ccc2nc(-c3ccccc3)c(-c3ccccc3)nc2c1	none
CN(CC(=O)Nc1nc2ccc(F)cc2s1)S(=O)(=O)c1ccc(Cl)cc1	Pf growth 96h inconclusive (no result: Pf growth 48h)
Cc1ccc(C(=O)N2CCN(c3ccc(F)cc3)CC2)cc1S(=O)(=O)N1CCCCC1	Pf growth 96h 9.3µM, Pf growth 48h inconclusive
O=c1[nH]cnc2scc(-c3ccccc3)c12	Pf growth 48h 2.6µM
O=C1C=C(c2cccc(CO)c2)C[C@@H](c2ccc(Cl)cc2)C1	Pf growth 96h 0.465µM, Pf growth 48h 0.329µM (no result: NS1 function inh)
Cc1nn(C)c(C)c1NC(=O)CN1CCC(O)(c2ccc3c(c2)OCO3)CC1	Pf growth 96h 10.4µM
COc1ccccc1S(=O)(=O)NCc1ccc(C(=O)NC2CCC(O)CC2)cc1 (configuration not stated)	Pf growth 96h inconclusive, Pf growth 48h inconclusive (no result: NS1 function inh)
Cc1cc(C)cc(NC(=O)NCc2c(-c3ccccc3)noc2C)c1	Pf growth 96h inconclusive, Pf growth 48h inconclusive
O=C(c1ccc2c(c1)N(Cc1ccccc1)CCS2)N1CCCCC1	Pf growth 96h 0.74µM, Pf growth 48h inconclusive
CCNC(=O)/C(C#N)=C/c1c(N2CCCCCC2)nc2c(C)cccn2c1=O	Pf growth 96h 13µM, Pf growth 48h inconclusive
CCOCCn1c(C(C)O)nc2ccccc21 (configuration not stated)	Pf growth 96h 3.7µM
Cc1cc(C)cc(NC(=O)C2(c3ccccc3)CC2(Cl)Cl)c1 (configuration not stated)	Pf growth 96h 2.3µM, Pf growth 48h 4.7µM
O=C1[C@@H]2Cc3c([nH]c4ccccc34)C(c3cccc([N+](=O)[O-])c3)N2C(=O)CN1CCCO (some centres not stated)	none
CCCS(=O)(=O)NC(=O)C1(C)CCCN(C(=O)c2cc(OC)ccc2Br)C1 (configuration not stated)	none (no result: Pf growth 96h, Pf growth 48h, SARS PLP yeast, NS1 function inh)
COc1ccc(S(=O)(=O)NCC2CCCN(C(=O)CCSC)C2)cc1 (configuration not stated)	none
Cc1c(Cc2ccccc2)c(=O)oc2c(C)c(OCC(=O)N[C@@H](Cc3ccccc3)C(=O)O)ccc12	Pf growth 96h inconclusive
CC(C)(Sc1cc(C(C)(C)C)c(O)c(C(C)(C)C)c1)Sc1cc(C(C)(C)C)c(O)c(C(C)(C)C)c1	Pf growth 96h 1.04µM, Pf growth 48h 7.21µM
COc1ccc(OCC(=O)Nc2cc(OC)ccc2N2CCCCC2)cc1	Pf growth 48h 12µM
CCc1ccc(NC(=O)Cn2c(SC)nc3ccccc32)cc1	none (no result: Pf growth 96h)
CCN1CCN(Cc2ccc(NC(=O)c3ccc(C)c(NC(=O)C(=O)c4c[nH]c5ccccc45)c3)cc2C(F)(F)F)CC1	Pf growth 96h 0.41µM, Pf growth 48h 0.37µM
O=C(COC(=O)c1ccc(F)c(S(=O)(=O)N2CCOCC2)c1)Nc1ccc2[nH]c(=O)[nH]c2c1	none (no result: NS1 function inh)
COc1cc(NC(=O)c2cccs2)c(OC)cc1NC(=O)c1cccs1	none (no result: Pf growth 96h, Pf growth 48h, SARS PLP yeast, NS1 function inh)
COc1ccc(C(=O)NNC(=O)C2CC=CCC2)cc1 (configuration not stated)	Pf growth 96h 2.33µM
COc1ccc(C)cc1CN(C)c1ccc(S(=O)(=O)N2CCN(C)CC2)cn1	Pf growth 96h inconclusive, Pf growth 48h 10µM (no result: NS1 function inh)
CCN(Cc1ccccc1)C(c1ccc(Cl)cc1)c1nnnn1C(C)(C)C (configuration not stated)	Pf growth 48h inconclusive
COc1ccc(CN(C(=O)c2ccc(-c3ccccc3)[nH]2)C(C(=O)NCC2CCCO2)c2ccc(C)o2)cc1 (configuration not stated)	Pf growth 96h 6.57µM, Pf growth 48h 8.28µM
